Drawing on PubChem BioAssay (EPA / NIEHS), this text covers outcome and AC50 for 40 compounds.

Records with an inconclusive call do not appear. Active and inactive are the calls of the source. Rule for the calls: active = hit-call score of the fitted dose curve at least 0.9, where 1 is the maximum; inconclusive = response in the unintended direction; inactive = score below 0.9.

Chain of Androgen receptor (Homo sapiens) (P10275 whole entry, looked up, the tested form may be a part): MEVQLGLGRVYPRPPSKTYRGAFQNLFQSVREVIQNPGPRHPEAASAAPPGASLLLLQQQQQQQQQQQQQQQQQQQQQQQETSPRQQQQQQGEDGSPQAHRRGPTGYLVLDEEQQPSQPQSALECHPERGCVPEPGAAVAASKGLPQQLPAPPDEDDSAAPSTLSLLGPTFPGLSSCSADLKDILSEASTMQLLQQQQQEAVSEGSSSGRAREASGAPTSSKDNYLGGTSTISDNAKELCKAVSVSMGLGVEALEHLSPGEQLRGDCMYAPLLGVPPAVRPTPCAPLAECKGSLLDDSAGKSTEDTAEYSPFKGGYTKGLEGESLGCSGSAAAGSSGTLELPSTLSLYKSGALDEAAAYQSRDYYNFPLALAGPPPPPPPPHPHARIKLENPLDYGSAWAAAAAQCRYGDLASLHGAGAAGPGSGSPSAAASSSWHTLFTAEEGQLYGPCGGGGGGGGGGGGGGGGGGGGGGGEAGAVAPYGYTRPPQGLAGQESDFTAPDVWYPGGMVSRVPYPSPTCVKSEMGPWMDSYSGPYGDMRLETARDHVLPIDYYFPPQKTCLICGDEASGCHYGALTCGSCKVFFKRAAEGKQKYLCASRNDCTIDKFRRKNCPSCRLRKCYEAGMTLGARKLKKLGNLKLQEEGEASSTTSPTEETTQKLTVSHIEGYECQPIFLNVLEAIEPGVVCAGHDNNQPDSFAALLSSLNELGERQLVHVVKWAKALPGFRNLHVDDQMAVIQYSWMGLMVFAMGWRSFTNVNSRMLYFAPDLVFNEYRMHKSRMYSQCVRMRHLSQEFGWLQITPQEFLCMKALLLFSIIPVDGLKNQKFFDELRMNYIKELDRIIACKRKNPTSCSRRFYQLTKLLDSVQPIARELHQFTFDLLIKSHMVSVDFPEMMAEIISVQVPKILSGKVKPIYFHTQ

This test deals with Androgen receptor (Homo sapiens) (UniProt P10275). The experiment in a line: ATG_AR_TRANS: Attagene TRANS-FACTORIAL HepG2 Assay for human Androgen Receptor (AR) (AID 2282973). The conditions noted are these: HepG2 Attagene TRANS-FACTORIAL AR reporter transcription. A digest of the protocol:
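Chimeric nuclear receptor–Gal4 activity was assessed in human HepG2 hepatocytes after 24 h chemical dosing. Induced reporter mRNA was detected via labelled RT-PCR fragments on capillary electrophoresis, and gain of signal was analysed against DMSO.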
On to `c1ccc2[nH]ccc2c1`, for which the compound was called inactive.

For the compound `CC(C)(C)c1cc(O)c(C(C)(C)C)cc1O`, the compound was classed as inactive.

For the compound `CC=CC(=O)OCC(C)C`, the outcome was inactive.

Turning to `CCCCCCCOC(=O)c1ccccc1C(=O)OCCCCCCC`, the call was inactive.

As to `C[N+](C)(CCCNS(=O)(=O)CCC(F)(F)C(F)(F)C(F)(F)C(F)(F)C(F)(F)C(F)(F)F)CC(=O)[O-]`, the result was inactive.

As for `CCc1ccc(C(c2ccc(CC)cc2)C(Cl)Cl)cc1`, the call was inactive.

As to `CC(=O)C1(C)CC2=C(CCCC2(C)C)CC1C` (stereo not given), the concentration at half-maximal activity (AC50) is 158 µM (active).

Turning to `CC(=O)O[C@@H]1C[C@@H]2CC[C@@]1(C)C2(C)C`, the call was inactive.

Turning to `CCCCCCCCCCCCCC(=O)OCC(O)CO` (stereo not given), the result was inactive.

Consider `FC1(F)C=CC(F)(F)C1(F)F`, for which the call was inactive.

With `CC(c1cc2ccccc2s1)N(O)C(N)=O` (stereo not given), the result was inactive.

Turning to `CC1=CCC2C(=O)OC(=O)C2C1` (stereo not given), the compound was classed as inactive.

On to `CC(O)COc1ccccc1` (stereo not given), for which the compound was called inactive.

In the case of `O=C(O)C(F)(OC(F)(F)C(F)(OC(F)(F)C(F)(OC(F)(F)C(F)(F)C(F)(F)F)C(F)(F)F)C(F)(F)F)C(F)(F)F` (stereo not given), the call was inactive.

With `NC(=O)OCC(COC(N)=O)c1ccccc1`, the call was inactive.

For `CCCCC[Si](OCC)(OCC)OCC`, the compound was classed as inactive.

With `Cc1ccc(O)cn1`, the result was inactive.

For `O=C1Cc2ccccc2N1c1c(Cl)cccc1Cl`, the call was inactive.

Regarding `CC=C(C)C=CC=C(C)C`, the compound was called inactive.

Consider `CCCCCCCCCCCCC[N+](C)(C)Cc1ccccc1`, for which the compound was called inactive.

Consider `NCC(F)(F)C(F)(F)C(F)(F)C(F)(F)F`, for which the outcome was inactive.

In the case of `O=CN1CCOCC1`, the compound was classed as inactive.

Consider `CC1=CP(=O)(c2ccccc2)CC1` (stereo not given), for which the compound was called inactive.

On to `NCC(F)(F)C(F)(F)C(F)(F)C(F)(F)C(F)(F)C(F)(F)C(F)(F)F`, for which the result was inactive.

As to `COc1cc(C(C)C)ccc1C`, the result was inactive.

For the compound `CC(C)[C@@H]1CC[C@@H](C)C[C@H]1O`, the compound was called inactive.

As to `C=CC(F)(F)C(F)(F)C(F)(F)C(F)(F)F`, the result was inactive.

Regarding `Cc1cccc(C)n1`, the result was inactive.

Take `CCC(C)NC(N)=O` (stereo not given): the result was inactive.

As for `C=C(C)[C@@H]1CC=C(C)C(=O)C1`, the result was inactive.

Turning to `O=c1cc(-c2ccccc2)oc2ccc3ccccc3c12`, the outcome was inactive.

Regarding `OC(O)(C(F)C(O)(O)C(F)(F)F)C(F)(F)F`, the outcome was inactive.

For the compound `C=CC(C)(C)O`, the outcome was inactive.

As for `O=C[C@H](O)[C@H](O)[C@H](O)CO`, the compound was called inactive.

As to `O=C(Cl)C(F)(F)C(F)(F)C(F)(F)C(=O)Cl`, the compound was called inactive.

As for `Cc1ccc(N(C)C)cc1`, the compound was called inactive.

With `CC(C)CC(=O)CC(C)CC(C)C` (stereo not given), the outcome was inactive.

For the compound `NC(O)(C(F)(F)F)C(F)(F)F`, the call was inactive.

Regarding `C#CC(C)N(C)C(=O)Nc1ccc(Cl)cc1` (stereo not given), the compound was called inactive.

As for `CC1=CCC2C(C1)C2(C)C` (stereo not given), the compound was classed as inactive.

A word on the AC50: it is the midpoint of the concentration-response curve, whichever way the signal moves.
